The results in this text go back to PubChem BioAssay (EPA / NIEHS).

Assay [1] has as its target PGR (gene 5241) (UniProt P06401). In words: TOX21_PR_BLA_Followup_Agonist_ratio: Tox21 HEK293 Progesterone Receptor (PR) Agonism Beta-lactamase Follow-Up Assay, Ratio (AID 2283933). Summed up:
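Ratio-based beta-lactamase reporter signal after 16 hr compound treatment of PR-UAS-bla HEK293T cells at 37C. Substrate loading lasted 2 hr at room temperature.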

Assay [2] in a line: TOX21_PR_BLA_Followup_Agonist_viability: Viability Assessment in the Tox21 HEK293 Progesterone Receptor (PR) Agonism Beta-lactamase Follow-Up Assay (AID 2283935).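 Note: signal loss means lower viability so actives are cytotoxic.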 In outline: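 Viability is read as CellTiter-Glo luminescence, where loss of signal indicates cytotoxicity. The cells are PR-UAS-bla HEK293T given compounds for 16 hr at 37C and 5% CO2, in the same wells used for the bla readout.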

Assay [3] in a line: TOX21_PR_BLA_Followup_Antagonist_viability: Viability Assessment in the Tox21 HEK293 Progesterone Receptor (PR) Antagonism Beta-lactamase Follow-Up Assay (AID 2283936).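 Note: cells exposed to compound with R5020 agonist for 16 h; hits lower the luminescence signal meaning cytotoxicity.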 Summed up:
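PR-UAS-bla HEK293T cells in medium with 2% charcoal-stripped FBS were treated with compounds plus R5020 for 16 hr at 37C. After the beta-lactamase read, CellTiter-Glo was added to the same wells and luminescence read after 30 min at room temperature.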

Assay [4] deals with PGR (gene 5241) (UniProt P06401). In words: TOX21_PR_LUC_Followup_Agonist: Tox21 HEK293 Progesterone Receptor (PR) Agonism Luciferase Follow-Up Assay (AID 2283937; active = hit-call score of the fitted dose curve at least 0.9, where 1 is the maximum; inactive = score below 0.9). Summed up: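 In HEK293 cells stably expressing PR-A with a luciferase reporter, compounds were incubated 16 h at 37C, and induced luminescence was quantified with ONE-Glo, multiplexed with cell viability.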
Assay [5] shares this target. As to the kind of experiment: TOX21_PR_LUC_Followup_Antagonist: Tox21 HEK293 Progesterone Receptor (PR) Antagonism Luciferase Follow-Up Assay (AID 2283938).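 Note: curve fitted upward as signal gain over DMSO baseline despite antagonist label.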 In outline: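 Luciferase reporter in HEK293-PR-A-luc cells: 16 h compound treatment at 37C, ONE-Glo luminescence detection, DMSO as negative control and baseline.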
For assay [6], the target named is Thyroid hormone receptor alpha (Rattus norvegicus) + Thyroid hormone receptor beta (Rattus norvegicus) (UniProt P18113+P63059). As to the kind of experiment: TOX21_TR_LUC_GH3_Antagonist_Followup: Tox21 GH3 Thyroid Hormone Receptor Antagonism Luciferase Follow-Up Assay (AID 2283942). In outline: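 Luminescence read-out (ONE-Glo, 30 min at room temperature) in GH3 reporter cells challenged with 1.0 nM T3 final. Compounds ran at 92 uM to 5nM over 15 concentrations for 24 h; DMSO served as negative control and baseline.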

In a further assay the target is THRA (gene 7067) (UniProt P10827). In words: TOX21_TRA_COA_Antagonist_Followup_ratio: Tox21 Thyroid Hormone Receptor alpha Antagonism through Coactivator Recruitment Follow-Up Assay, Ratio (AID 2283953). In outline: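 We measured antagonism of T3-type coactivator recruitment using a TR-FRET ratio (emission 520 and 495 nm) between a Tb-labelled anti-GST antibody on TRα LBD (2.5 nM) and SRC-2 peptide (200 nM). Activity was scaled between DMSO and T3 wells.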

Assay [7] has as its target THRB (gene 7068) (UniProt P10828). In words: TOX21_TRB_BLA_Antagonist_Followup_ratio: Tox21 Thyroid Hormone Receptor beta Antagonism Beta-lactamase (BLA) Follow-Up Assay, Ratio (AID 2283958). Summed up: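 Using charcoal-stripped 2% FBS medium, human TRβ-LBD/GAL4 reporter HEK293T cells received test compounds for 18 h. The endpoint is the cleaved-to-uncleaved substrate ratio (460/530 nm).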

A short description of assay [8]: TOX21_TRB_BLA_Antagonist_Followup_viability: Viability Assessment in the Tox21 Thyroid Hormone Receptor beta Antagonism Beta-lactamase (BLA) Follow-Up Assay (AID 2283961). In outline:
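In the same wells as the reporter read, cell health was gauged by CellTiter-Glo ATP luminescence, with signal loss indicating reduced viability. Cells had been exposed to test compounds for 18 h.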

Assay [9] concerns the target Retinoic acid receptor RXR-alpha (Homo sapiens) (UniProt P19793). As to the kind of experiment: TOX21_TR_RXR_BLA_Antagonist_Followup_ratio: Tox21 Thyroid Hormone Receptor beta Retinoid X Receptor alpha (RXRa) Antagonism Beta-lactamase (BLA) Follow-Up Assay, Ratio (AID 2283972). Summed up: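 Compounds were tested in triplicate at 11 concentrations on RXRa-bla HEK293T cells for 16 h. Substrate cleavage ratio, normalized to DMSO, gave the endpoint.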

Assay [10] in a line: TOX21_TR_RXR_BLA_Antagonist_Followup_viability: Viability Assessment in the Tox21 Thyroid Hormone Receptor beta Retinoid X Receptor alpha (RXRa) Antagonism Beta-lactamase (BLA) Follow-Up Assay (AID 2283979). Summed up: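 RXRa-bla HEK293T cells (2,500/well, phenol red-free DMEM, 2% charcoal-stripped FBS) were attached 5 h, then exposed to compounds at 11 concentrations in triplicate for 16 h at 37C. Viability measured by CellTiter-Glo ATP luminescence, bidirectional fitting versus DMSO.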

The nature of assay [11]: CCTE_Harrill_HTTr_Viability_MCF7: CCTE's 6-hour Cell Viability Assessment for the High-Throughput Transcriptomics (HTTr) Platform, in MCF-7 cells cultured in DMEM + 10% fetal bovine serum, Harrill Lab (AID 2284010; active = hit-call score of the fitted dose curve at least 0.9, where 1 is the maximum; inactive = score below 0.9). Summed up:
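Eight-point concentration series, six-hour exposure. Propidium iodide exclusion imaged to assess membrane integrity as a cytotoxicity readout; bidirectional fitting was done with DMSO as negative control and activity baseline.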

A short description of assay [12]: CCTE_Harrill_HTTr_Apoptosis_MCF7: CCTE's 6-hour Apoptosis Assessment for the High-Throughput Transcriptomics (HTTr) Platform, in MCF-7 cells cultured in DMEM + 10% fetal bovine serum, Harrill Lab (AID 2284011; active = hit-call score of the fitted dose curve at least 0.9, where 1 is the maximum; inactive = score below 0.9). Summed up: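 Apoptosis in MCF-7 cells grown in DMEM with 10% fetal bovine serum was scored after a six hour exposure by high content imaging of caspase-3/7 activation (CellEvent Caspase 3/7 Green), with DMSO serving as negative control and baseline.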

Assay [13] is described as follows: CCTE_Harrill_HTTr_CellCount_MCF7: CCTE's Cell Proliferation Assessment for the High-Throughput Transcriptomics (HTTr) Platform, Harrill Lab (AID 2284012).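 Note: count of Hoechst-stained nuclei per well by high-content imaging in MCF-7 cells; cells exposed to compound for six hours; intended direction is loss of nuclei count meaning fewer cells.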 In outline:
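For this full-screen endpoint, MCF-7 cultures received eight compound dilutions for six hours. Well nuclei counts from Hoechst imaging were analyzed relative to DMSO.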

Assay [14] has as its target THRB (gene 7068) (UniProt P10828). As to the kind of experiment: TOX21_TRB_COA_Antagonist_Followup_ratio: Tox21 Thyroid Hormone Receptor beta Antagonism through Coactivator Recruitment Follow-Up Assay, Ratio (AID 2283967). Summed up:
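GST-TRb LBD 5.0 nM + 0.10% BSA, compound added; fluorescein-SRC-2 peptide 200 nM, Tb-anti-GST Ab 2 nM. TR-FRET, ex 340 / em 520:495 ratio. Norm: DMSO 0%, T3 100%.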

The nature of assay [15]: TOX21_PR_LUC_Followup_Antagonist_viability: Viability Assessment in the Tox21 HEK293 Progesterone Receptor (PR) Antagonism Luciferase Follow-Up Assay (AID 2283940). In outline: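 Loss of CellTiter-Glo ATP signal indicates cytotoxicity in HEK293-PR-A-luc cells grown in 10% charcoal-stripped FBS medium, seeded 3,000 per well and incubated 16 h with compound at 37C.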
Assay [16] concerns the target Nucleoli Translocation, AR (gene 367) (UniProt P10275). As to the kind of experiment: UPITT_HCI_U2OS_AR_TIF2_Nucleoli_Antagonist: University of Pittsburgh U2OS Androgen Receptor-Transcriptional Intermediary Factor 2 (AR-TIF2) Antagonism High Content Imaging Assay for Nucleoli Translocation (AID 2283997). Summed up:
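Compounds are added at 20 uM final concentration in 0.2% DMSO to U2OS cells carrying AR-RFP and TIF2-GFP fusions. Nucleolar AR-RFP fluorescence is then quantified by automated imaging. Antagonism is fitted positively against DHT baseline.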

For assay [17], the target named is Ratio of Nucleoli Translocation and Cytoplasm, AR (gene 367) (UniProt P10275). In words: UPITT_HCI_U2OS_AR_TIF2_Nucleoli_Cytoplasm_Ratio_Antagonist: University of Pittsburgh U2OS Androgen Receptor-Transcriptional Intermediary Factor 2 (AR-TIF2) Antagonism High Content Imaging Assay for Ratio of Nucleoli Translocation and Cytoplasm (AID 2283999).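 Note: antagonists lower the DHT-driven ratio of nucleolar to cytoplasmic red signal.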 Summed up: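 This antagonist-mode endpoint tracks AR-RFP localisation, the nucleolus-to-cytoplasm intensity ratio, in TIF2-GFP-coexpressing U2OS cells. DMSO stays at or below 0.5%; testing spans 20 uM single-dose and 0.195–50 uM series, with DHT setting the activity baseline.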

For assay [18] the target is unchanged. In words: UPITT_HCI_U2OS_AR_TIF2_Nucleoli_Cytoplasm_Ratio_Agonist: University of Pittsburgh U2OS Androgen Receptor-Transcriptional Intermediary Factor 2 (AR-TIF2) Agonism High Content Imaging Assay for Ratio of Nucleoli Translocation and Cytoplasm (AID 2284000).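 Note: hits raise the red nucleolar to cytoplasm ratio above vehicle.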 Summed up:
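Human osteosarcoma U2OS line, AR-RFP plus TIF2-GFP; compounds 0.195–50 uM final, 0.5% DMSO. Readout: nucleolar/cytoplasmic RFP ratio by HCI, positive direction vs DMSO baseline.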

Results filed as inconclusive are left out. Active and inactive are the calls of the source. Rule for the calls, unless noted: active = hit-call score of the fitted dose curve at least 0.9, where 1 is the maximum; inconclusive = response in the unintended direction; inactive = score below 0.9.

Sequence of THRB (gene 7068) (P10828 whole entry, looked up, the tested form may be a part): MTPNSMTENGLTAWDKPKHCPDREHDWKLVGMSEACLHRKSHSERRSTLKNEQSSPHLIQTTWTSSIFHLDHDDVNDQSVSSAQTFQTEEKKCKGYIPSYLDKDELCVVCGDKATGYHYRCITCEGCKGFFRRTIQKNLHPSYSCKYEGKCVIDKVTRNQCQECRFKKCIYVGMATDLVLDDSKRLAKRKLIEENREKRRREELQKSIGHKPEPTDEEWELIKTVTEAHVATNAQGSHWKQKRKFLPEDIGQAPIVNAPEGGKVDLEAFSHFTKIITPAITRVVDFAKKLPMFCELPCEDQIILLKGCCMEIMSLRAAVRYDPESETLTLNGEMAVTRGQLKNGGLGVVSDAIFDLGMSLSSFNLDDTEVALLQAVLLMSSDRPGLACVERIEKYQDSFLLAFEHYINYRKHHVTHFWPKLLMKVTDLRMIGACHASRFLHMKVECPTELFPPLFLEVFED
Sequence of THRA (gene 7067) (P10827 whole entry, looked up, the tested form may be a part): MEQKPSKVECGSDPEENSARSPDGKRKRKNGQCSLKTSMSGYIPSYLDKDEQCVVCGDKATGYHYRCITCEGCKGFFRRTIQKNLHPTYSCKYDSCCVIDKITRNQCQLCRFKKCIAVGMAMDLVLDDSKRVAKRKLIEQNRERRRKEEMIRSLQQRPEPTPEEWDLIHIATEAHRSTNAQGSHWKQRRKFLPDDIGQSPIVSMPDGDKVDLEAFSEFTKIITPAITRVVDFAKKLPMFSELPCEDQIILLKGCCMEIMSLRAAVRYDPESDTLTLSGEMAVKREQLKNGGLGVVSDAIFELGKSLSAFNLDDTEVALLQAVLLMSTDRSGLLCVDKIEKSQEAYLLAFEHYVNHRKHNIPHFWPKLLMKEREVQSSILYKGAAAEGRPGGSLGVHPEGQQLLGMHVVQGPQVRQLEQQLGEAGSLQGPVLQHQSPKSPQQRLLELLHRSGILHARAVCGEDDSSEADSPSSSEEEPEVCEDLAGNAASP
Sequence of PGR (gene 5241) (P06401 whole entry, looked up): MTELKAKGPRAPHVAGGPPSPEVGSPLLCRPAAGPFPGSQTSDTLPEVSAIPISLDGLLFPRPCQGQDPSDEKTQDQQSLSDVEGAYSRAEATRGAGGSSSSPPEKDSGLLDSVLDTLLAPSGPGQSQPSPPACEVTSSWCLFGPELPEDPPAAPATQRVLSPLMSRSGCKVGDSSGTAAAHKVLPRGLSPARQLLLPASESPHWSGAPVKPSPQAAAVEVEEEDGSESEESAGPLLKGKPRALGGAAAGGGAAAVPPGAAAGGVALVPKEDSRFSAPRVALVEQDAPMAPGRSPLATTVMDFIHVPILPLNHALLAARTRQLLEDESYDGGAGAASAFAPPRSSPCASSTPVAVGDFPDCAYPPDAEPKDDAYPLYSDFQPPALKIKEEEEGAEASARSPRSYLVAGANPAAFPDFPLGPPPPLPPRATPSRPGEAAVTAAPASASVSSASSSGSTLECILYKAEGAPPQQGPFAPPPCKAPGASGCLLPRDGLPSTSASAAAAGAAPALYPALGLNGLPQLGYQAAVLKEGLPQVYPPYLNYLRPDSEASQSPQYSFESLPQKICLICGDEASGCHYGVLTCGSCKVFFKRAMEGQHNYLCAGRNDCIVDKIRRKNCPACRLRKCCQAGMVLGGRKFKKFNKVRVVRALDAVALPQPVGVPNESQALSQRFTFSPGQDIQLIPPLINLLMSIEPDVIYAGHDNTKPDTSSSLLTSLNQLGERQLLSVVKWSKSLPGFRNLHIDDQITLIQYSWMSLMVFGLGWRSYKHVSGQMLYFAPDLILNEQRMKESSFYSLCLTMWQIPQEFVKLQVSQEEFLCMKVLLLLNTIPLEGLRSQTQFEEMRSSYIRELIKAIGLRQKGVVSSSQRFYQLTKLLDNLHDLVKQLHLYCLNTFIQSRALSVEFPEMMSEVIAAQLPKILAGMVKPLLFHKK
Sequence of Retinoic acid receptor RXR-alpha (Homo sapiens) (P19793 whole entry, looked up): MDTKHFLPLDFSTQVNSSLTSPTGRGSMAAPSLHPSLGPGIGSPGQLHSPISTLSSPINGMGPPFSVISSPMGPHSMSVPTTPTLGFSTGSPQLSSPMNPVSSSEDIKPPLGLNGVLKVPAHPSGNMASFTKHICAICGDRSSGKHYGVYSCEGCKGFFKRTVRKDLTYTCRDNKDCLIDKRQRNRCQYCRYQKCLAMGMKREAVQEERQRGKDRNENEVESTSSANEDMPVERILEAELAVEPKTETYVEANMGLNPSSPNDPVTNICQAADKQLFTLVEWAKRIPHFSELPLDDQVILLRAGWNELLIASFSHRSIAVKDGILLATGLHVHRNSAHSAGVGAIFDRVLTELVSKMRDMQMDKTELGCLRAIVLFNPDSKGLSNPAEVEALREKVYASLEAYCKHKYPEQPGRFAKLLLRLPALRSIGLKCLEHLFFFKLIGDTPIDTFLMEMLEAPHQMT
Sequence of Ratio of Nucleoli Translocation and Cytoplasm, AR (gene 367) (P10275 whole entry, looked up): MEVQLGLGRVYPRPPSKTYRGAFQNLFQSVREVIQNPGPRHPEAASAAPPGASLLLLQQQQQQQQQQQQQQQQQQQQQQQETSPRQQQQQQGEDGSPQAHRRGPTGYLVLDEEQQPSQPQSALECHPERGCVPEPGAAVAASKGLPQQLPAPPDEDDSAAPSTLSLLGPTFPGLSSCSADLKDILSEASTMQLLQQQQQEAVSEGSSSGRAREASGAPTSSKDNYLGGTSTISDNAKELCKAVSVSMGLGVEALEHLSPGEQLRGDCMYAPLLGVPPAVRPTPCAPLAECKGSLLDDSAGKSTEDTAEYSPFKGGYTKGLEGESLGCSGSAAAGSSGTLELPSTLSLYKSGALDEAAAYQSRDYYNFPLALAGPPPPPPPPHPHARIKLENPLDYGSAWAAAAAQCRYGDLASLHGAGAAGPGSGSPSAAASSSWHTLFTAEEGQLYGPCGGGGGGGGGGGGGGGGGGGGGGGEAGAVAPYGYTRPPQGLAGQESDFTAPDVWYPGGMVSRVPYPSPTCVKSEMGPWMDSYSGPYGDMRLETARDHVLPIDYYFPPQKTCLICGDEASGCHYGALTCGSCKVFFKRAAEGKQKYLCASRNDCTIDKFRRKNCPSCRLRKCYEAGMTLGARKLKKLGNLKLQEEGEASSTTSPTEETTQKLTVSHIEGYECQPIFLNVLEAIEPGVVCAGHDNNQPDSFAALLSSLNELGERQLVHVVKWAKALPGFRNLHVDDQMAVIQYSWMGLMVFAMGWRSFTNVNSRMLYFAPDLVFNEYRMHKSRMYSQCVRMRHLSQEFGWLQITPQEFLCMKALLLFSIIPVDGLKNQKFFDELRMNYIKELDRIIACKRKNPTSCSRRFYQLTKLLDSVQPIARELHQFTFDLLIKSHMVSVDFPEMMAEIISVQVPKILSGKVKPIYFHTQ
Sequence of Nucleoli Translocation, AR (gene 367) (P10275 whole entry, looked up, the tested form may be a part): as the sequence (P10275 whole entry, looked up) above

For `CCCOc1ccc2c(c1)CC[C@@H]1[C@@H]2CC[C@]2(C)C(OC)CC[C@@H]12` (stereo partly specified), the outcome (with PGR (gene 5241) [1]; in assay [2]; in assay [3]; in the assay with PGR (gene 5241) [4]; in the assay with PGR (gene 5241) [5]) was inactive.

For `CC1(C)OC(=O)Nc2ccc(Br)cc21`, the result (with PGR (gene 5241) [1]; in assay [2]; in assay [3]; with PGR (gene 5241) [4]; with PGR (gene 5241) [5]) was inactive.

Regarding `COc1ccc2c(c1)N(C[C@H](C)CN(C)C)c1ccccc1S2`, in assay [6], the concentration at half-maximal activity (AC50) is 2790 nM (active). Besides, the outcome (with THRA (gene 7067); with THRB (gene 7068) [7]; in assay [8]; in [9]; in [10]) was inactive.

On to `O=C(c1ccccc1)c1ccc(O)cc1`, for which the result in assay [11], in [12] and in assay [13] was inactive.

Take `O=c1[nH]c(=O)n([C@H]2C[C@H](O)[C@@H](CO)O2)cc1C(F)(F)F`: the outcome (in [6]; in the assay with THRB (gene 7068) [7]; in assay [8]; in assay [10]) was inactive.

As for `CCCCCCC[N+](CC)(CC)CCCCc1ccc(Cl)cc1`, the outcome (in assay [6]; with THRA (gene 7067); with THRB (gene 7068) [7]; in the assay with THRB (gene 7068) [14]; in assay [9]; in [10]) was inactive.

Consider `C[C@@H]1CC(=O)NN=C1c1ccc(NN=C(C#N)C#N)cc1`, for which the outcome (with PGR (gene 5241) [1]; in assay [2]; in assay [3]; with PGR (gene 5241) [4]; in assay [15]) was inactive. Besides, in the assay with PGR (gene 5241) [5], the half-maximal activity concentration (AC50) is 3220 nM (active).

As for `C#C[C@]1(O)CC[C@H]2[C@@H]3CCC4=C(CCC(=O)C4)[C@H]3CC[C@@]21C`, the result (in [6]; with THRA (gene 7067); with THRB (gene 7068) [7]; in [8]; in the assay with THRB (gene 7068) [14]; in assay [10]) was inactive.

`O=C1c2ccccc2-c2n[nH]c3cccc1c23`: the outcome (in assay [6]; with THRA (gene 7067); in the assay with THRB (gene 7068) [7]; in assay [8]; in assay [9]; in assay [10]) was inactive.

`O=C1NC(=O)c2ccc3c4ccc5c6c(ccc(c7ccc1c2c73)c64)C(=O)NC5=O`: the call in assay [16], in assay [17], in assay [18], in assay [11] and in assay [12] was inactive.

As for `Clc1ccc2c(c1)Nc1ccccc1S2`, the result (with PGR (gene 5241) [1]; in assay [2]; in assay [3]; in the assay with PGR (gene 5241) [4]) was inactive. Besides, the half-maximal activity concentration (AC50) with PGR (gene 5241) [5] is 28900 nM (active).

For the molecule `COc1cc(NCc2ccc3nc(N)nc(N)c3c2C)cc(OC)c1OC`, the result (in [6]; in the assay with THRA (gene 7067); in the assay with THRB (gene 7068) [7]; with THRB (gene 7068) [14]) was inactive. For the same molecule, the AC50 in [8] is 1460 nM (active); in assay [9] it was 1760 nM (active); in assay [10], 1770 nM (active).

Take `O=C(O)c1cccnc1Nc1cccc(C(F)(F)F)c1`: the result (in [6]; in the assay with THRA (gene 7067); with THRB (gene 7068) [7]; in assay [8]; with THRB (gene 7068) [14]; in assay [9]) was inactive. Moreover, the molecule was called inactive in assay [10].

By AC50 is commonly meant the midpoint of the concentration-response curve, whichever way the signal moves.
